Consider 38 molecules from the supplement of paper PMC6897291.

SMILES strings stand for the structures. Counter-ions that a name gives are not always drawn.

The subject of the experiment is U-2932. The experiment in a line: growth inhibition by drug plus 177Lu-lilotomab satetraxetan (1 - RLU/untreated control) (fraction); higher = stronger inhibition. The conditions noted are these: 1000 nM; time (day): 5; 177Lu-lilotomab satetraxetan 1 ug/ml. The essentials: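 With or without 18 h pretreatment by a radiolabelled anti-CD37 antibody conjugate (~600 MBq/mg; 0.5 µg/ml RIVA, 1 µg/ml U-2932), RIVA and U-2932 cells were washed and plated at 3,000 cells/well. Pre-printed compound doses were 10/100 nM for RIVA and 10/1,000 nM for U-2932. Growth inhibition uses RealTime-Glo RLU relative to the untreated no-drug wells. The calculation is 1 − RLU/mean of 48 such wells per plate, with reads daily from day 3 after 1 h at 37°C.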
In the case of `COc1ccc(S(=O)(=O)Nc2cccnc2Nc2ccc(O)cc2)cc1`, the “growth inhibition by drug plus 177Lu-lilotomab satetraxetan” value (from here on “growth inhibition”) was determined as 0.934.
With `C[C@]12CCC(=O)C=C1CC[C@@H]1[C@@H]2[C@@H](O)C[C@@]2(C)[C@H]1CC[C@]2(O)C(=O)CO` [Hydrocortisone (Cortisol)], the “growth inhibition” value was found to be 0.293.
The same measure for `COc1cc(OC2CCN(C)CC2)ccc1Nc1ncc2c(n1)n(C1CCCC1)c(=O)n2C`: -0.0115; for `Nc1nc(F)nc2c1ncn2[C@@H]1O[C@H](CO)[C@@H](O)[C@@H]1O` [Fludarabine (Fludara)]: 0.131.
The figure for `Nc1nc(Nc2ccc(S(N)(=O)=O)cc2)nn1C(=O)c1c(F)cccc1F` is 0.661.
Regarding `Nc1ncn([C@@H]2O[C@H](CO)[C@@H](O)[C@H]2O)c(=O)n1` [Azacitidine (Vidaza)], the “growth inhibition” value stood at 0.146.
The same measure for `COc1cc2nccc(Oc3ccc(NC(=O)NC4CC4)c(Cl)c3)c2cc1C(N)=O` [E7080 (Lenvatinib)]: 0.0372; for `Nc1ccn([C@@H]2O[C@H](CO)[C@@H](O)[C@@H]2O)c(=O)n1` [Cytarabine]: 0.859.
In the case of `Nc1cccc2c1C(=O)N(C1CCC(=O)NC1=O)C2=O` (stereo not drawn) [Pomalidomide], the “growth inhibition” value amounted to 0.414.
As for `CN(C)c1nc(N(C)C)nc(N(C)C)n1` [Altretamine (Hexalen)], the “growth inhibition” value was 0.00142.
Turning to `Cc1[nH]c(/C=C2\C(=O)Nc3ccc(S(=O)(=O)N(C)c4cccc(Cl)c4)cc32)c(C)c1C(=O)N1CCN(C)CC1`, the “growth inhibition” value came to 0.135.
Turning to `O=C(O[C@@H]1Cc2c(O)cc(O)cc2O[C@@H]1c1cc(O)c(O)c(O)c1)c1cc(O)c(O)c(O)c1` [(-)-Epigallocatechin gallate], the “growth inhibition” value turned out to be 0.0512.
The same measure for `CCc1c2c(nc3ccc(OC(=O)N4CCC(N5CCCCC5)CC4)cc13)-c1cc3c(c(=O)n1C2)COC(=O)[C@]3(O)CC` [Irinotecan HCl Trihydrate (Campto)]: 0.965; for `S=C(NCc1ccc2c(c1)OCO2)N1CCN(c2ncnc3c2oc2ccccc23)CC1` [Amuvatinib (MP-470)]: 0.498.
On to `COc1ccc2c3n(c(=NC(=O)c4cccnc4)nc2c1OC)CCN3`, for which the “growth inhibition” value was 0.166.
With `C#Cc1cccc(Nc2ncnc3cc(OCCOC)c(OCCOC)cc23)c1` [Erlotinib HCl], the “growth inhibition” value is 0.691.
The same measure for `Cc1ccc(-c2cc(C(F)(F)F)nn2-c2ccc(S(N)(=O)=O)cc2)cc1` [Celecoxib]: 0.00456; for `N#CC[C@H](C1CCCC1)n1cc(-c2ncnc3[nH]ccc23)cn1`: -0.0674; for `CCc1cncnc1N1CCN(Cc2nc3ccc(C(F)(F)F)cc3[nH]2)CC1`: 0.0686.
The same measure for `CCN(CC)C(=S)SSC(=S)N(CC)CC` [Disulfiram (Antabuse)]: 0.982; for `CC(C)[C@H](C(=O)Nc1ccc(C(=O)NO)cc1)c1ccccc1`: 0.978; for `CC(=O)O[C@]1(C(C)=O)CC[C@H]2[C@@H]3C=C(C)C4=CC(=O)CC[C@]4(C)[C@H]3CC[C@@]21C` [Megestrol Acetate]: 0.0953.
The figure for `COc1cc2ncnc(Nc3cccc(Br)c3)c2cc1OC` is 0.0191; for `N#Cc1ccc(C(c2ccc(C#N)cc2)n2cncn2)cc1` [Letrozole] it is -0.0375; for `CC(=O)c1c(C)c2cnc(Nc3ccc(N4CCNCC4)cn3)nc2n(C2CCCC2)c1=O` it is -0.0131.
With `COc1cccc2c1C(=O)c1c(O)c3c(c(O)c1C2=O)C[C@@](O)(C(=O)CO)C[C@@H]3O[C@H]1C[C@H](N)[C@H](O)[C@H](C)O1` [Doxorubicin (Adriamycin)], the “growth inhibition” value worked out at 0.989.
The same measure for `CC(C)(C)c1[nH]cnc1/C=c1\[nH]c(=O)/c(=C/c2ccccc2)[nH]c1=O` [NPI-2358 (Plinabulin)]: 0.98; for `COc1cc(Nc2ncc3c(n2)-c2ccc(Cl)cc2C(c2c(F)cccc2OC)=NC3)ccc1C(=O)O` [MLN8237 (Alisertib)]: 0.316; for `O=c1[nH]cc(F)c(=O)[nH]1` [Adrucil (Fluorouracil)]: 0.184.
The figure for `CC(C)c1ccc(Cn2ccc3c4c(N)nc(NC5CC5)nc4ccc32)cc1` is 0.986; for `CC/C(=C(\c1ccccc1)c1ccc(OCCN(C)C)cc1)c1ccccc1` [Tamoxifen Citrate (Nolvadex)] it is 0.172.
As for `Cn1cc(C2=C(c3ccc(Cl)cc3Cl)C(=O)NC2=O)c2ccccc21`, the “growth inhibition” value is 0.059.
The same measure for `c1ccc(-c2nn3c(c2-c2ccnc4cc(OCCN5CCOCC5)ccc24)CCC3)nc1`: 0.0497; for `O=C(NCCS(=O)(=O)c1ccc(C(F)(F)F)cn1)c1ccc(Cl)cc1`: 0.0729.
For `Cc1ccc(S(=O)(=O)C=CC#N)cc1`, the “growth inhibition” value stood at 0.194.
The same measure for `CCC1=C[C@@H]2CN(C1)Cc1c([nH]c3ccccc13)[C@@](C(=O)OC)(c1cc3c(cc1OC)N(C)[C@H]1[C@@](O)(C(=O)OC)[C@H](OC(C)=O)[C@]4(CC)C=CCN5CC[C@]31[C@@H]54)C2` [Vinorelbine (Navelbine)]: 0.983; for `Cc1cc(Nc2cc(N3CCN(C)CC3)nc(/C=C/c3ccccc3)n2)n[nH]1`: 0.0776.
Regarding `CN(N=O)C(=O)N[C@@H](C=O)[C@@H](O)[C@H](O)[C@H](O)CO` [Streptozotocin (Zanosar)], the “growth inhibition” value is -0.0119.
